The values below come from publication PMC7862700, “An all-to-all approach to the identification of sequence-specific readers for epigenetic DNA modifications on cytosine”.

Test in all cases: DAPPL (digital affinity profiling via proximity ligation, sequencing); 10 mM Tris-HCl pH 7.5, 50 mM NaCl, 1 mM DTT, 4% glycerol, room temperature, 30 min; GST-TFs on glutathione beads, 16-mer random dsDNA library, 0.1% formaldehyde crosslink after washing; high values mean tight binding
Details in all cases: protein: recombinant; tags: N-terminal GST; dsDNA, one strand shown

For one test, the target named is T1, ERF (Homo sapiens, UniProt P50548 1-548).
T1 sequence: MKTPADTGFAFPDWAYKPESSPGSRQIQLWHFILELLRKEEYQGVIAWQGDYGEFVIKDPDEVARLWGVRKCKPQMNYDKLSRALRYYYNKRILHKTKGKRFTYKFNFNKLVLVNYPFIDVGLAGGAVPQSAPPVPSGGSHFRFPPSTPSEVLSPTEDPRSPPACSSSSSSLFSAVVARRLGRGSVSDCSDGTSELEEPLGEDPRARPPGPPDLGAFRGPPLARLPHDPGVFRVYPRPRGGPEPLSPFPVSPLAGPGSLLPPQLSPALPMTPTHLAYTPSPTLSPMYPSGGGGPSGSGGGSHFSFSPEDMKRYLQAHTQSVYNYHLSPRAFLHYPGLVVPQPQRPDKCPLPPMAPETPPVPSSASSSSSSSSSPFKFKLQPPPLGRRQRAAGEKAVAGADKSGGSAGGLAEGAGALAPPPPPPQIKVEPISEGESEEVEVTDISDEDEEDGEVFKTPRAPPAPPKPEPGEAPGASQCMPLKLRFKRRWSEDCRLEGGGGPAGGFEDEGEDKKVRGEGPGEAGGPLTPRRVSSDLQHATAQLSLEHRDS
Summed up:
(§1)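 Pools were built from human transcription factors expressed in yeast as GST fusions, captured on glutathione beads and DNA-barcoded, along with a tag-only sample. Incubation with 200 nmole of a 16-mer random double-stranded DNA library lasted 30 min at room temperature in Tris/NaCl/DTT/glycerol buffer, and was followed by washing, 0.1% formaldehyde crosslinking, proximity ligation, PCR amplification and Illumina NextSeq500 sequencing. Binding signal is the quotient of each hexamer's read frequency for a factor and its frequency for the tag-only sample.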

A further test concerns the target T2, ETV3L (Homo sapiens, UniProt Q6ZN32 1-361).
T2 sequence: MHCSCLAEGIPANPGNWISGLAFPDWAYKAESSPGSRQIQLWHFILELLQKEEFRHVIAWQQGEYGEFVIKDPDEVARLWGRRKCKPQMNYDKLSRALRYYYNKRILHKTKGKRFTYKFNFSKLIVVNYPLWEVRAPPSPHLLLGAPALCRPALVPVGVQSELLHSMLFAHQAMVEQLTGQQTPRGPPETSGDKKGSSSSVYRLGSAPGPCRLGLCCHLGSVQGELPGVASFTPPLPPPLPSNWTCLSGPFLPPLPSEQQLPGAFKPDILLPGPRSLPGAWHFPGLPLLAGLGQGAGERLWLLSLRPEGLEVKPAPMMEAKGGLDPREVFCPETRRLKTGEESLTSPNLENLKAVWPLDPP
Summed up: as §1

A further test has as its target T3, ETS2 (Homo sapiens, UniProt P15036 1-469).
T3 sequence: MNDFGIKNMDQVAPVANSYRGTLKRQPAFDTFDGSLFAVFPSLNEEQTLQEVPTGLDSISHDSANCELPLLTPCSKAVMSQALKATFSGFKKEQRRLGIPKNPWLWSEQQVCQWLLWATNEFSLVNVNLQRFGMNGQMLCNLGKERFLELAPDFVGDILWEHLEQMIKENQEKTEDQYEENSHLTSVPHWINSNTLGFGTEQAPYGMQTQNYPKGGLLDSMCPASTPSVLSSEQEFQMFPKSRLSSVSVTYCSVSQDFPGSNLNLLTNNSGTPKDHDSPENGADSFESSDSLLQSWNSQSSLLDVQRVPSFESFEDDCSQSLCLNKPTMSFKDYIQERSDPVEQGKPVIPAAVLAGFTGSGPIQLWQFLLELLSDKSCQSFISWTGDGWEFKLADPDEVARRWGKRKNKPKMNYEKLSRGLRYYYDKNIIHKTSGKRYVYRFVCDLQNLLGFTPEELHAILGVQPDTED
Summed up:
as §1

The next test has as its target T4, SPDEF (Homo sapiens, UniProt O95238 1-335).
T4 sequence: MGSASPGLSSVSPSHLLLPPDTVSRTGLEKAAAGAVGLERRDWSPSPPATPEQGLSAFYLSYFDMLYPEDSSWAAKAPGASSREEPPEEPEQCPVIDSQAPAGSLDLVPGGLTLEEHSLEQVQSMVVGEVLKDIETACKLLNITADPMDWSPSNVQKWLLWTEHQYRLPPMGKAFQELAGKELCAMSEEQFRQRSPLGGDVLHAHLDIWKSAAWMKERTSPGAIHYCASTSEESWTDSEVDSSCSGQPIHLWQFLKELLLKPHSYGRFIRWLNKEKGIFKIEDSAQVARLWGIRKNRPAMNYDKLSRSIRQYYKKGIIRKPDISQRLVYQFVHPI
Summed up:
as §1

A further test has as its target T5, ETV7 (Homo sapiens, UniProt Q9Y603 1-341).
T5 sequence: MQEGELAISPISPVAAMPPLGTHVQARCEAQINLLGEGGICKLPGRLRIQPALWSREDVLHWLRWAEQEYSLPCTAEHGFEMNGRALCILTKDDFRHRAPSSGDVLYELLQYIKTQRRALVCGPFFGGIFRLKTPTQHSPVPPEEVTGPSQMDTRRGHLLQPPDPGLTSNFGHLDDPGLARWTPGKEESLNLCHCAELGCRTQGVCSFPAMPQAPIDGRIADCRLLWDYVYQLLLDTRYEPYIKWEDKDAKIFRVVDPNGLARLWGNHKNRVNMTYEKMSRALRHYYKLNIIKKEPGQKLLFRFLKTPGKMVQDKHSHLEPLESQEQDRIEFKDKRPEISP
Summed up: as §1

The target of another test is T6, ELF5 (Homo sapiens, UniProt Q9UKW6-2 1-255).
T6 sequence: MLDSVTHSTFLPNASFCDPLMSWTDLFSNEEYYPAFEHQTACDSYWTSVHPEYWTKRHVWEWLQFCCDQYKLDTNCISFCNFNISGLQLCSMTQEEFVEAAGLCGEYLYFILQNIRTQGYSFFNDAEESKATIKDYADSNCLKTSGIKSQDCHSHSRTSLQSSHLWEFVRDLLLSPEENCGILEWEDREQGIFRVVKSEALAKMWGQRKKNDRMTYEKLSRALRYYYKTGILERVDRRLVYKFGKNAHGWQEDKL
Summed up: as §1

A further test deals with T7, ETV3 (Homo sapiens, UniProt P41162-2 1-143).
T7 sequence: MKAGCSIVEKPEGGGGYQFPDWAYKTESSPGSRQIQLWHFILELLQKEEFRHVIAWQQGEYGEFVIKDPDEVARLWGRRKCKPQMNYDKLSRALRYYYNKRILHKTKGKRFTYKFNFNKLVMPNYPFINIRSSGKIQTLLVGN
Summed up:
as §1

A further test concerns the target ETV6 (Homo sapiens, UniProt P41212 1-452). Summed up:
as §1

ETV6, sequence (P41212 whole entry): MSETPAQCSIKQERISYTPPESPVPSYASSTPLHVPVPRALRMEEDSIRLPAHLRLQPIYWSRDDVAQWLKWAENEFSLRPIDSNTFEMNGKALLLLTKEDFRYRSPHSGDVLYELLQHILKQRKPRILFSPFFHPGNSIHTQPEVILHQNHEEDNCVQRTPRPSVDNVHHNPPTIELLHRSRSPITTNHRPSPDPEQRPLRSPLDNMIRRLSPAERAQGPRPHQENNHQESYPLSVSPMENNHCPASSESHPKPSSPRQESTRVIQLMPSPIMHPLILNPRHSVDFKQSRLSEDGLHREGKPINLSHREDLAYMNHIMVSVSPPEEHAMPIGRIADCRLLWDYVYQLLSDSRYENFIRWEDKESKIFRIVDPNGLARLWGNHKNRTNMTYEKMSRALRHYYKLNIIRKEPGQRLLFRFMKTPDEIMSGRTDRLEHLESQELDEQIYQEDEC

For TGATGT, the binding signal is 1.16 fold enrichment (6-mer frequency, TF over GST control) with ERF; 1.21 fold enrichment (6-mer frequency, TF over GST control) with ETV3L; 1.29 fold enrichment (6-mer frequency, TF over GST control) with ETS2; 1.26 fold enrichment (6-mer frequency, TF over GST control) in the test with SPDEF; 1.18 fold enrichment (6-mer frequency, TF over GST control) in the test with ETV7; 1.23 fold enrichment (6-mer frequency, TF over GST control) with ELF5. In addition, the binding signal was 1.15 fold enrichment (6-mer frequency, TF over GST control) with ETV3 and 1.22 fold enrichment (6-mer frequency, TF over GST control) in the test with ETV6.

Consider CTCGAA, for which the binding signal with ERF was 1.22 fold enrichment (6-mer frequency, TF over GST control); in the test with ETV3L, 1.24 fold enrichment (6-mer frequency, TF over GST control); with ETS2, 1.2 fold enrichment (6-mer frequency, TF over GST control); with SPDEF it was 1.11 fold enrichment (6-mer frequency, TF over GST control); in the test with ETV7, 1.19 fold enrichment (6-mer frequency, TF over GST control); in the test with ELF5, 1.17 fold enrichment (6-mer frequency, TF over GST control). In addition, the binding signal with ETV3 is 1.18 fold enrichment (6-mer frequency, TF over GST control); in the test with ETV6 it was 1.12 fold enrichment (6-mer frequency, TF over GST control).

As to CACGAC, the binding signal is 1.22 fold enrichment (6-mer frequency, TF over GST control) in the test with ERF; 1.26 fold enrichment (6-mer frequency, TF over GST control) in the test with ETV3L; 1.24 fold enrichment (6-mer frequency, TF over GST control) with ETS2; 1.19 fold enrichment (6-mer frequency, TF over GST control) with SPDEF; 1.34 fold enrichment (6-mer frequency, TF over GST control) in the test with ETV7; 1.24 fold enrichment (6-mer frequency, TF over GST control) in the test with ELF5. For the same sequence, the binding signal with ETV3 is 1.15 fold enrichment (6-mer frequency, TF over GST control); in the test with ETV6, 1.24 fold enrichment (6-mer frequency, TF over GST control).

With TATATG, the binding signal with ERF was 1.48 fold enrichment (6-mer frequency, TF over GST control); with ETV3L it was 1.35 fold enrichment (6-mer frequency, TF over GST control); in the test with ETS2, 1.38 fold enrichment (6-mer frequency, TF over GST control); with SPDEF it was 1.29 fold enrichment (6-mer frequency, TF over GST control); with ETV7 it was 1.29 fold enrichment (6-mer frequency, TF over GST control); in the test with ELF5 it was 1.39 fold enrichment (6-mer frequency, TF over GST control). Moreover, the binding signal was 1.41 fold enrichment (6-mer frequency, TF over GST control) with ETV3 and 1.34 fold enrichment (6-mer frequency, TF over GST control) in the test with ETV6.

As for ACCCAC, the binding signal is 1.2 fold enrichment (6-mer frequency, TF over GST control) with ERF; 1.02 fold enrichment (6-mer frequency, TF over GST control) with ETV3L; 1.15 fold enrichment (6-mer frequency, TF over GST control) in the test with ETS2; 1.21 fold enrichment (6-mer frequency, TF over GST control) in the test with SPDEF; 1.18 fold enrichment (6-mer frequency, TF over GST control) with ETV7; 1.19 fold enrichment (6-mer frequency, TF over GST control) with ELF5. Further, the binding signal in the test with ETV3 was 1.13 fold enrichment (6-mer frequency, TF over GST control); with ETV6 it was 1.2 fold enrichment (6-mer frequency, TF over GST control).

In the case of ATTACT, the binding signal in the test with ERF is 1.37 fold enrichment (6-mer frequency, TF over GST control); with ETV3L, 1.23 fold enrichment (6-mer frequency, TF over GST control); with ETS2 it was 1.31 fold enrichment (6-mer frequency, TF over GST control); with SPDEF it was 1.26 fold enrichment (6-mer frequency, TF over GST control); with ETV7, 1.25 fold enrichment (6-mer frequency, TF over GST control); with ELF5, 1.25 fold enrichment (6-mer frequency, TF over GST control). Further, the binding signal was 1.29 fold enrichment (6-mer frequency, TF over GST control) with ETV3 and 1.37 fold enrichment (6-mer frequency, TF over GST control) with ETV6.

In the case of GATGAA, the binding signal is 1.17 fold enrichment (6-mer frequency, TF over GST control) with ERF; 1.25 fold enrichment (6-mer frequency, TF over GST control) in the test with ETV3L; 1.19 fold enrichment (6-mer frequency, TF over GST control) with ETS2; 1.15 fold enrichment (6-mer frequency, TF over GST control) with SPDEF; 1.24 fold enrichment (6-mer frequency, TF over GST control) with ETV7; 1.17 fold enrichment (6-mer frequency, TF over GST control) in the test with ELF5. Besides, the binding signal is 1.11 fold enrichment (6-mer frequency, TF over GST control) in the test with ETV3 and 1.18 fold enrichment (6-mer frequency, TF over GST control) with ETV6.
